Common to all, as to set-up: scale not given: direction of the effect not stated beside the values
Assay [1] addresses Protein translocase subunit SecA (Escherichia coli (strain K12)) (UniProt P10408). In words: Assay to Identify E. coli SecA ATPase Inhibitors. To be noted: 30 µM. It counts as functional.
For assay [2], the target named is T1, Ubiquitin-activating enzyme e1, putative (Leishmania donovani (strain BPK282A1)) (UniProt E9BSI1).
T1 sequence (whole entry): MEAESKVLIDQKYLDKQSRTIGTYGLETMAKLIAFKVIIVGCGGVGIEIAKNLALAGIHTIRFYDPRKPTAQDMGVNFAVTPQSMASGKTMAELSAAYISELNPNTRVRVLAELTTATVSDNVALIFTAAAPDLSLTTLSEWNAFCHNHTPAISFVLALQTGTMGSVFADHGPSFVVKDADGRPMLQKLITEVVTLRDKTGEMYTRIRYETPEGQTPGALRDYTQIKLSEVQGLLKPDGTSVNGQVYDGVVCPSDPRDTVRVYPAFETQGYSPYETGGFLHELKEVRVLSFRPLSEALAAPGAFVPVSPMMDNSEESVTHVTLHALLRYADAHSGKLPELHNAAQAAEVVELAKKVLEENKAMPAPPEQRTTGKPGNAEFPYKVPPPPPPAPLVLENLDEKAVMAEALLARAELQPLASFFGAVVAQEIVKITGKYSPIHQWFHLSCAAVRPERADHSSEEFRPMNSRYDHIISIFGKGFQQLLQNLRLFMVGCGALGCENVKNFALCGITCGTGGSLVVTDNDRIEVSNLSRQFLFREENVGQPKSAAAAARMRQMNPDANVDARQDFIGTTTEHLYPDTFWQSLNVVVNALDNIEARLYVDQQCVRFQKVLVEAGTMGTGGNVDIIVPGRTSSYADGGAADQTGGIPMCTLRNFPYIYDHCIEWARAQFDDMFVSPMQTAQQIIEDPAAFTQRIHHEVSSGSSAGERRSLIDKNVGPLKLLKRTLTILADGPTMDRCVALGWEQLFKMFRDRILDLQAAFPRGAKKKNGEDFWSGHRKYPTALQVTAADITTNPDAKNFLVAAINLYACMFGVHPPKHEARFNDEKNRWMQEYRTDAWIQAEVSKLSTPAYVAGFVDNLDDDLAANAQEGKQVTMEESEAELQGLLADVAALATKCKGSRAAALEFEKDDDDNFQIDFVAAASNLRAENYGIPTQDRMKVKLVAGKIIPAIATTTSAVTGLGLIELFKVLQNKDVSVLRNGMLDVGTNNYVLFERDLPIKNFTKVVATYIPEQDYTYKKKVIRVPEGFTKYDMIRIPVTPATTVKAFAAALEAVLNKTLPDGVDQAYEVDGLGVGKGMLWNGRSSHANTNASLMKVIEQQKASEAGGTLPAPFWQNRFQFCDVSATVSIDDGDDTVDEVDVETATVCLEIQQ
In words: Leishmania donovani Ubiquitin Activating Enzyme (LdE1). It counts as functional. To be noted: 30 µM.

The target of assay [3] is AMP-activated protein kinase, AMPK (Homo sapiens) (UniProt P54646+O43741+P54619+Q9UGJ0+Q9Y478+Q13131+Q9UGI9). In words: AMP-dependent Kinase enzyme assay. An in vitro enzyme assay that detects ADP turnover that is directly proportional to AMPK activity. This uses naive AMPK that is activated during the assay with MK-8722. It counts as functional. To be noted: 30 µM.
Assay [4] concerns the target Sialic acid-binding Ig-like lectin 9 (Homo sapiens) (UniProt Q9Y336). In words: Hs-Siglec9 ALPHAscreen SOP 20170721. To be noted: 10 µM. Background: Bead proximity is the source of the signal in Alpha formats.
The next assay has as its system Trypanosoma cruzi. In words: Trypanosoma cruzi phosphomannomutase and mannose-1-phosphate guanylyltransferase assay. It counts as functional. The settings on record: 10 µM.
In assay [5] the target is T2, Arginase-2, mitochondrial (Homo sapiens) (UniProt P78540).
T2 sequence (whole entry): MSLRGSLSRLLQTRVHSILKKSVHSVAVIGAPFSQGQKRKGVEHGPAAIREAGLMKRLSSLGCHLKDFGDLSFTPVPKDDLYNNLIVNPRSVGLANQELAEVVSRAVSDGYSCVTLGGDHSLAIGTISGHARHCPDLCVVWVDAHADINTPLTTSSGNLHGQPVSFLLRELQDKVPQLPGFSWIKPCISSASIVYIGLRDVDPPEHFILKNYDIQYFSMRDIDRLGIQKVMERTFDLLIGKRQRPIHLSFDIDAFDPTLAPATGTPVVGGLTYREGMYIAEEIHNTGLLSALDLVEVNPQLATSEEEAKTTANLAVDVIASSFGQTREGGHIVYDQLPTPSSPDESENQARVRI
In words: in vitro enzyme assay to detect the production of urea directly proportional to the activity of Arginase II. Further: in the data most compounds retested in dose-response had high values. It counts as functional. The settings on record: 33.3 µM.

The target in assay [6] is T3, Proteasome subunit beta (Trypanosoma cruzi) (UniProt O96673).
T3 sequence (whole entry): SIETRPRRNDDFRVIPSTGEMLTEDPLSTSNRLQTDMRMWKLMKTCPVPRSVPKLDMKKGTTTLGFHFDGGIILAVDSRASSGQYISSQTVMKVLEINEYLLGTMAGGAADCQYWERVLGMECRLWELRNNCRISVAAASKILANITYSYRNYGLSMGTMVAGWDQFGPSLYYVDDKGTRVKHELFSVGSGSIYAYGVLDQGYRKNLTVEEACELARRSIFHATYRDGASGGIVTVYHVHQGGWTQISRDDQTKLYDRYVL
In words: Trypanosoma cruzi proteasome chymotrypsin-like activity (TcProtChymo) assay. Further: in the data most compounds retested in dose-response had high values. It counts as functional. The settings on record: 9.37 µM.

The species named for a further assay is Homo sapiens. In words: To identify inhibition of the IFN signalling (Jak-Stat) pathway via expression of an eGFP reporter gene under the control of an IFN-stimulated response element (ISRE) containing MxA promoter. It counts as functional. The settings on record: 30 µM.
Assay [7] has as its target T4, Tyrosyl-tRNA synthetase, putative (Trypanosoma cruzi (strain CL Brener)) (UniProt Q4DSP6).
T4 sequence (whole entry): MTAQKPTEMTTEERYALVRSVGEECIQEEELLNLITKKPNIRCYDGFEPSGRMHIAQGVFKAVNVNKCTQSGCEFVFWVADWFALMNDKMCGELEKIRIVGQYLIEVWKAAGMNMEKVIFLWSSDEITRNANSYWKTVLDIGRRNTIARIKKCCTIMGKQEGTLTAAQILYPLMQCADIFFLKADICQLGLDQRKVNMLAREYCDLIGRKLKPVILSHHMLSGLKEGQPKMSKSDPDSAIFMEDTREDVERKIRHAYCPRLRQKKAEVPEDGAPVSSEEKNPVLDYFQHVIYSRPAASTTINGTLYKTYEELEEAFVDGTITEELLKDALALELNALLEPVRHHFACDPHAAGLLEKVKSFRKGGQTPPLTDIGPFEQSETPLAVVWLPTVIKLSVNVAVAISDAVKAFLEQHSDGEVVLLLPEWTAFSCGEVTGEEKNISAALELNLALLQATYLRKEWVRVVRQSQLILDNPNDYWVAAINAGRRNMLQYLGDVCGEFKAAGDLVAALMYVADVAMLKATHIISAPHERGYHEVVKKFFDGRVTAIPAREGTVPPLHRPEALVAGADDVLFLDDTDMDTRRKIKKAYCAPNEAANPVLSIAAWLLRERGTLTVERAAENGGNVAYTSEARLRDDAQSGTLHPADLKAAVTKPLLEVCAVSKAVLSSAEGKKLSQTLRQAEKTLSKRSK
In words: Trypanosoma cruzi tyrosyl tRNA synthetase (TcYRS) _High Tyrosine SOP. Further: in the data most compounds retested in dose-response had high values. It counts as functional. The settings on record: 30 µM.

Assay [8] concerns the target T4, Tyrosyl-tRNA synthetase, putative (Trypanosoma cruzi (strain CL Brener)). In words: Trypanosoma cruzi tyrosyl tRNA synthetase (TcYRS) SOP. It counts as functional. To be noted: 30 µM.
In assay [9] the target is Chromo domain-containing protein 1 (Saccharomyces cerevisiae (strain ATCC 204508 / S288c) (Baker's yeast)) (UniProt P32657). In words: ScCHD-1 Enzyme Inhibition Assay. Further: in the data most compounds retested in dose-response had high values. To be noted: 30 µM. It counts as functional.
Sequence of Chromo domain-containing protein 1 (Saccharomyces cerevisiae (strain ATCC 204508 / S288c) (Baker's yeast)) (P32657 whole entry, the tested form may be a part): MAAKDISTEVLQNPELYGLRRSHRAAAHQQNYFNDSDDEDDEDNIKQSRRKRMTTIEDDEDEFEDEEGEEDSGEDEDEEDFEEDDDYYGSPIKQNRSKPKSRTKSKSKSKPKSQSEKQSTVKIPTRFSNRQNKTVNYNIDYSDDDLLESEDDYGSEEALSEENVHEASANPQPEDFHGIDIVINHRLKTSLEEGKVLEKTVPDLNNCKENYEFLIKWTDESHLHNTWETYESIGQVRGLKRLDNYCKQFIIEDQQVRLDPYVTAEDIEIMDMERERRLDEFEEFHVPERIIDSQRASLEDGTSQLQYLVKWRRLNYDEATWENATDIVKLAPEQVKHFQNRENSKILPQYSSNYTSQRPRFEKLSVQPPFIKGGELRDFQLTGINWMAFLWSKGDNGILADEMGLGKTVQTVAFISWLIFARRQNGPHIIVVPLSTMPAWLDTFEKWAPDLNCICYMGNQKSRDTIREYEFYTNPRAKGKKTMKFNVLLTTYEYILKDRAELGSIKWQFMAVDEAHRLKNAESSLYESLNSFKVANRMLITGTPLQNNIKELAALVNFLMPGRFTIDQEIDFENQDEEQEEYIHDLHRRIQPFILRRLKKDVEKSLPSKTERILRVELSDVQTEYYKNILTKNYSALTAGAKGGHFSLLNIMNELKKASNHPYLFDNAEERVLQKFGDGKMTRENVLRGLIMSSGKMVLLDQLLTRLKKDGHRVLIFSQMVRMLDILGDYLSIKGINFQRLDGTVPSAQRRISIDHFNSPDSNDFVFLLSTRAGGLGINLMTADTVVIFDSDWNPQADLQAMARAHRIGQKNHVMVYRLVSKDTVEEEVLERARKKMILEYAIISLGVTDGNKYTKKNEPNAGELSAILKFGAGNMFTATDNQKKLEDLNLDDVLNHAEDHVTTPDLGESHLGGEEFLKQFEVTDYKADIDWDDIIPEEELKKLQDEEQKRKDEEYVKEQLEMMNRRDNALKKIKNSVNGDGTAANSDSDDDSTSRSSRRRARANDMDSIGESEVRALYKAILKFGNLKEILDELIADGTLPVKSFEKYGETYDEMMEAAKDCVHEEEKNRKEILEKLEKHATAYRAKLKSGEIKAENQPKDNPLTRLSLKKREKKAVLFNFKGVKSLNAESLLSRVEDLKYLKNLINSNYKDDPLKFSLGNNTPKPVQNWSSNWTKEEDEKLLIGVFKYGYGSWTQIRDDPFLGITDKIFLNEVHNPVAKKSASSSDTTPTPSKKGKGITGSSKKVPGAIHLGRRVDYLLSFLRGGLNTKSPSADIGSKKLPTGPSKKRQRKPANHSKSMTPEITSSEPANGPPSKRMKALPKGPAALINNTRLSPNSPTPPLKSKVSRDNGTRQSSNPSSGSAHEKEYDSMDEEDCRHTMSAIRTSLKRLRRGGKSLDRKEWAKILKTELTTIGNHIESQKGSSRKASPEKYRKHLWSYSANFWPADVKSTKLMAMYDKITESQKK

Structures are written as SMILES. For part of these data: Entries with a potency or affinity are not part of this list.

Sequence of Protein translocase subunit SecA (Escherichia coli (strain K12)) (P10408 whole entry): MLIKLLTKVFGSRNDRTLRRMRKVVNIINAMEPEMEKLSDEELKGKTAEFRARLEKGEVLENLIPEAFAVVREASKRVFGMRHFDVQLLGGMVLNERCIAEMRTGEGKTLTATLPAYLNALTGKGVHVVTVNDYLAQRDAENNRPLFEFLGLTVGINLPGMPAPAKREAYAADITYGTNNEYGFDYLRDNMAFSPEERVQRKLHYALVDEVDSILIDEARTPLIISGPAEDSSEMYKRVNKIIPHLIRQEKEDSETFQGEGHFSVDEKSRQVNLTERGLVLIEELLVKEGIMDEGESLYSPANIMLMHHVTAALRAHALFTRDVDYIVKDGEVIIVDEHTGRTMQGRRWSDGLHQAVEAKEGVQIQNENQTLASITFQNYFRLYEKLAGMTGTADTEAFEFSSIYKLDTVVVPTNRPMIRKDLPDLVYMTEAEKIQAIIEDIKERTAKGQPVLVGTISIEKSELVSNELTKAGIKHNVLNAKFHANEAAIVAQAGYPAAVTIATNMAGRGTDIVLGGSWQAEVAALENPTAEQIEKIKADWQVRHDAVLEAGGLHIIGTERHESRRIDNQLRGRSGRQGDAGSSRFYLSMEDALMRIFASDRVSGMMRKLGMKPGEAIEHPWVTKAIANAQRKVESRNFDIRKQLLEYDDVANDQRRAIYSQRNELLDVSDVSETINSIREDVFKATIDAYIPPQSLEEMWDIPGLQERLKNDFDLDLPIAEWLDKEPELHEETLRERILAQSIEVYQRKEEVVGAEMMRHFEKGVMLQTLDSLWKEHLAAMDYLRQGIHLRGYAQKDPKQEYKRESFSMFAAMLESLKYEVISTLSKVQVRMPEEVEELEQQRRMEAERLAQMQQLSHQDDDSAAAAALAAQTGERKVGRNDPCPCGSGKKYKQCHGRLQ
Sequence of Sialic acid-binding Ig-like lectin 9 (Homo sapiens) (Q9Y336 whole entry): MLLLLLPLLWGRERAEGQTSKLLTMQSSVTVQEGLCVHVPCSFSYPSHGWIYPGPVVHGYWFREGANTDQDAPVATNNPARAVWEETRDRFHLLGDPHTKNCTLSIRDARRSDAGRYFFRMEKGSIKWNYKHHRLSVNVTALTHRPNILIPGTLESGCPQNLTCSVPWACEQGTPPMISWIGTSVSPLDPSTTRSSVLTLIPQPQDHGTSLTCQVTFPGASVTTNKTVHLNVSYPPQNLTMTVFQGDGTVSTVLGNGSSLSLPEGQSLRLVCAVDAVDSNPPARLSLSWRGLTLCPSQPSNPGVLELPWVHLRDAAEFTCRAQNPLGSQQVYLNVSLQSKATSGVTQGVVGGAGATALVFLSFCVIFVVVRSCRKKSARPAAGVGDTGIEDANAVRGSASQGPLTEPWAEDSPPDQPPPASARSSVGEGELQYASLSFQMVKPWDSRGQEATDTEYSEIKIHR

For the compound `COc1ccccc1CC1CCCN(CC(=O)N2CCOCC2)C1` (centres undefined), the Percent Effect in [1] was -0.695%; in [2], -7.79%; in [3], 1.77%; in assay [4], 6.99%; in the assay with Trypanosoma cruzi it was 1.08%; in [5], 2.32%. For the same compound, the Percent Effect was -1.54% in assay [6]; 2.85% in the assay filed under Homo sapiens; -1.91% in [7]; 0% in [8]; -10% in assay [9].

Consider `CC(C)N1CCC(CNCc2c[nH]nc2C(C)(C)C)C1` (centres undefined), for which the Percent Effect was -2.43% in assay [1]; 29.7% in [2]; -3.65% in [3]; -3.23% in assay [4]; 5.19% in the assay on Trypanosoma cruzi; -14.4% in assay [5]. For the same compound, the Percent Effect in assay [6] is 17.1%; in the assay listed under Homo sapiens, 22%; in assay [7], 9.36%; in [8] it was 23.5%; in assay [9] it was -10.6%.

In the case of `CN(C)C(=O)CCCNC(=O)C(c1cccc(F)c1)N(C)C` (centres undefined), the Percent Effect in [1] is 0.633%; in assay [2], 13.5%; in assay [3], -10.5%; in assay [4], 5.14%; with Trypanosoma cruzi, 5.41%; in assay [5] it was -1.43%. Also, the Percent Effect in assay [6] is 11.7%; in the assay listed under Homo sapiens, 24.9%; in [7], 10.1%; in assay [8], 12.2%; in assay [9], -1.94%.

On to `Cc1cc(CNC(=O)N2CCCN(Cc3ccccc3)CC2)no1`, for which the Percent Effect in assay [1] is -3.91%; in assay [2], 12.7%; in assay [3], -1.73%; in [4] it was 0.846%; with Trypanosoma cruzi, -5.38%; in [5], -2.66%. Besides, the Percent Effect in assay [6] is 10.7%; in the assay filed under Homo sapiens, 18.1%; in assay [7], 2.46%; in assay [8], 11.4%; in assay [9], -4.24%.

With `CCN1CCN(CC(O)c2ccc(F)cc2)CC1` (centres undefined), the Percent Effect is -4.5% in assay [1]; 2.7% in [2]; -2.92% in assay [3]; 3.74% in assay [4]; -2.92% with Trypanosoma cruzi; -0.401% in assay [5]. Also, the Percent Effect is 3.96% in assay [6]; 3.68% in the assay listed under Homo sapiens; 5.42% in [7]; 13.6% in assay [8]; -6.3% in assay [9].

On to `O=C(NCCCN1CCCCC1)c1ccc(-n2ccc3ccccc32)s1`, for which the Percent Effect in assay [1] was -0.638%; in assay [2] it was -23.4%; in assay [3] it was -0.0111%; in assay [4] it was -2.17%; in the assay on Trypanosoma cruzi, 11.1%; in assay [5], -9.68%. Further, the Percent Effect is 9.4% in assay [6]; 22.6% in the assay filed under Homo sapiens; -3.17% in assay [7]; 1.28% in assay [8]; 1.91% in [9].

`CN(C)CC1CN(c2ccc(C#N)cn2)CCO1` (centres undefined): the Percent Effect in assay [1] is -4.87%; in assay [2], -5.26%; in [3] it was -3.08%; in assay [4] it was 5.48%; in the assay with Trypanosoma cruzi, 3.27%; in assay [5], -4.32%. Besides, the Percent Effect in [6] is -5.16%; in the assay filed under Homo sapiens, -1.95%; in [7], 2.46%; in [8] it was 3.7%; in [9], -8.21%.

Take `OCC1CCCN1c1cc(NCCNc2ccccn2)ncn1` (centres undefined): the Percent Effect in [1] is -3.44%; in assay [2] it was 5.48%; in [3] it was -4.46%; in assay [4] it was -5.01%; in the assay with Trypanosoma cruzi, 1.18%; in assay [5], 3.64%. Besides, the Percent Effect in [6] was 20.4%; in the assay filed under Homo sapiens, 22.1%; in assay [7], 2.15%; in [8] it was 10%; in assay [9], -7.12%.

Turning to `CC(C)c1n[nH]c(C2CN(C(=O)c3csnn3)CCO2)n1` (centres undefined), the Percent Effect was -2.56% in [1]; -7.89% in assay [2]; -6.16% in assay [3]; 6.92% in assay [4]; 4.58% in the assay with Trypanosoma cruzi; 1.08% in assay [5]. For the same compound, the Percent Effect in assay [6] is 0.592%; in the assay listed under Homo sapiens it was -2.95%; in [7] it was 3.45%; in [8], 6.17%; in assay [9], -3.21%.

Source of the values: ChEMBL document CHEMBL3988442, “University of Dundee, Small-Polar-MMV Screening Library” (2021).
